A short description of assay [1]: viability loss with induced miR-34 in A549 – imaging, A549 dox-inducible miR-34, nuclei and caspase counts, primary screen (AID 1347080). As to conditions: A549 miR-34 inducible, Hoechst nuclei count, 48 h.
A short description of assay [2]: MELAS cybrid and Rieske KO viability enhancers – cell-based, MELAS cybrids, Rieske KO mouse fibroblasts, CellTiter-Glo, primary screen (AID 1508586;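 active means mean z-score across replicates of 1.96 or higher in either the MELAS or the Rieske mutant cell line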;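 further: z relative to plate mean and SD of compound and empty wells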). The note with it: low glucose. A general note: Cellular ATP, detected with luciferase, serves as a proxy for viable cell number.
In assay [3] the test system is Hepatitis C virus NS3 helicase. The assay is described as follows: blockers of NS3h binding to ssDNA – biochemical, fluorescence polarization, LOPAC1280 library, primary screen (AID 687035; in the data active means inhibition above about 37%). As to conditions: Purified HCV NS3 helicase, Cy5-dT15 ssDNA binding fluorescence polarization; stronger effect = higher value; concentration not given here. Background: In fluorescence polarisation assays a small probe gives low polarisation when free and higher when bound to something large.

Assay [4] in a line: compounds altering Cy5-DNA-NS3h complex signal – biochemical, LOPAC1280, artefact control for HCV NS3 helicase inhibitor project (AID 687037; call rule not given here). As to conditions: Cy5-DNA-NS3h complex fluorescence interference counterscreen.
Assay [5] is described as follows: blockers of cellular phospholipid synthesis – cell-based, LOPAC library, screen 4, primary screen (AID 1347384; call rule not given here). The note with it: animal cells, phospholipid biosynthesis inhibition screen; at 10 µM.
A short description of assay [6]: galactose survival enhancers in mitochondrial complex I cybrids – cell-based, galactose medium, ATP luminescence, primary screen (AID 1645843;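 active means z-score of at least 1.8 in each of two replicates, scored against plate mean and spread of sample wells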;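 further: positive z means more ATP and so rescue of galactose-driven cybrid death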). As to conditions: complex I mutant cybrid cells, 72 h, stronger effect = higher value.
A short description of assay [7]: P. berghei load reduction in hepatocytes – cell-based, HepG2, luciferase luminescence, HepG2 viability, primary screen (AID 624349; in the data active means parasite load remaining mostly below about 12%, no sharp cut-off; inactive means mostly above about 10%;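 further: 100% = mean of DMSO negative control wells on the same plate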). As to conditions: P. berghei liver stage in HepG2, luciferase luminescence, concentration not given here; parasite load remaining: stronger effect = lower value; viability: measured here: HepG2 viability without parasites.
Assay [8] concerns the target NAD(+) hydrolase SARM1 (Homo sapiens) (UniProt Q6SZW1). The assay is described as follows: blocking NAD cleavage by SARM1 SAM-TIR – cell lysate, NAD-Glo luminescence (AID 1508614;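 active means compound whose remaining NAD level is above about 45 nM, limit read from the data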). As to conditions: SAM-TIR HEK293T lysate NADase, at 1 µM, stronger effect = higher value.
The target in assay [9] is Mitogen-activated protein kinase 7 (Homo sapiens) (UniProt Q13164). Put plainly: Gal4-ERK5 driven luciferase induction – cell-based, HTS, primary screen (AID 1508626;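 active means luciferase signal above three times the same-plate solvent-only control wells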;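 further: luciferase driven by Gal4-ERK5 fusion binding five Gal4 sites before minimal TATA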). The note with it: HeLa Gal4-ERK5 transactivation, 18 h, at 5 µM, stronger effect = higher value.
Mitogen-activated protein kinase 7 (Homo sapiens), sequence (Q13164 whole entry, looked up, the tested form may be a part): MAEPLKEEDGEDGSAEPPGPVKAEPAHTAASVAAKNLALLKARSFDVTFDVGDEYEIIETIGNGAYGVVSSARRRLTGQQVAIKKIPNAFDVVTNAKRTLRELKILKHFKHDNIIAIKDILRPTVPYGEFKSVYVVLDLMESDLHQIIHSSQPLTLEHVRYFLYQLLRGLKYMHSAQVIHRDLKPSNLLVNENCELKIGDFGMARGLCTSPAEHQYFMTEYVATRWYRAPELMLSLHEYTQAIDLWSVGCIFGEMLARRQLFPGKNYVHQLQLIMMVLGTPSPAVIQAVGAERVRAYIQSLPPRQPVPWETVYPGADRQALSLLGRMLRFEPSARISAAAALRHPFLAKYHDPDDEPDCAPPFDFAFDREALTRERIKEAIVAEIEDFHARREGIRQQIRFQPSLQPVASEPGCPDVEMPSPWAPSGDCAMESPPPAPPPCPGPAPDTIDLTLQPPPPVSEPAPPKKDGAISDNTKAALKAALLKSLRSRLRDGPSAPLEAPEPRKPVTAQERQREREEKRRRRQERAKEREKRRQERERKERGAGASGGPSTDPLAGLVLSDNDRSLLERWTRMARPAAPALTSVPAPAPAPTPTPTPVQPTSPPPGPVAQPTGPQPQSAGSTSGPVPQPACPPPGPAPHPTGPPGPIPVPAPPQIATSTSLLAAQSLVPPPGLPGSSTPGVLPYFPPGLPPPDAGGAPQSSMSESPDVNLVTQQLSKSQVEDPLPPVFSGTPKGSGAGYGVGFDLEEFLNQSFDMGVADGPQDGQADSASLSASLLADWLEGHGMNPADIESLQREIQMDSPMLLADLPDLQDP
The mark [10] stands for this setting: stronger effect = lower value, cell number ratio, induced over uninduced.
Where [11] appears, read: measured here: relative caspase fold change +Dox/-Dox.
The mark [12] stands for this setting: measured here: total cells with miR-34 induction, stronger effect = lower value.
The mark [13] stands for this setting: measured here: total cells without miR-34 induction.
[14] abbreviates: MELAS cybrid survival, CellTiter-Glo 48 h, stronger effect = higher value.
Setting [15] is: Rieske KO mouse fibroblast survival, CellTiter-Glo 72 h.

Several values for one entry are separate records, joined by “and”; a condition that tells them apart may be missing. Equal values may be shown once. Activity calls are given as the source filed them.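 How the source made its calls, unless noted: active means compounds whose cell count with miR-34 switched on is under 0.7 times the count with it off; inactive means the rest.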

NAD(+) hydrolase SARM1 (Homo sapiens), sequence (Q6SZW1 whole entry, looked up, the tested form may be a part): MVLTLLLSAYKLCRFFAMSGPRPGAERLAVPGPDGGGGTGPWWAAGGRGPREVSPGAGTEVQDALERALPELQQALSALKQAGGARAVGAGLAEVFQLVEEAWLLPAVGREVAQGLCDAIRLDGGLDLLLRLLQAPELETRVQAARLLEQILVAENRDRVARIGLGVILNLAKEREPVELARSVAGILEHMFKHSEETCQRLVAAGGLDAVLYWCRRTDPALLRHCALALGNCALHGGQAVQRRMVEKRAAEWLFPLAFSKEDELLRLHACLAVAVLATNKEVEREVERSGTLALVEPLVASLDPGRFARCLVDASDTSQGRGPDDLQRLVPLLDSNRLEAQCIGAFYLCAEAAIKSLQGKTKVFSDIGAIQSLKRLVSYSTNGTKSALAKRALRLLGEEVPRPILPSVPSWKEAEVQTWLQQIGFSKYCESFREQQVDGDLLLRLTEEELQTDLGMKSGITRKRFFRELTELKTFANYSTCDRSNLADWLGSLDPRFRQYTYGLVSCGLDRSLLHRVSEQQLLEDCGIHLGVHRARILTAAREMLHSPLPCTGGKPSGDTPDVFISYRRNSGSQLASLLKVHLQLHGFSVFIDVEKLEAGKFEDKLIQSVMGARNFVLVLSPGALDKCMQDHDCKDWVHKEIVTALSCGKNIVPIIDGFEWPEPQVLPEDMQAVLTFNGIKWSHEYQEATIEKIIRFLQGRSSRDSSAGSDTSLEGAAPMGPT

With `CC1C=CC=CCCC=CC=CC=CC=CC(OC2OC(C)C(O)C(N)C2O)CC2O[C@@](O)(CC(O)C(O)CCC(O)CC(O)CC(O)CC(=O)OC(C)C(C)C1O)CC(O)C2C(=O)O` (stereo partly drawn), the fold change in assay [1] (setting [10]) was 0.946 (inactive); in assay [1] (setting [11]), 1.01. Besides, the values for the cell count in assay [1] (setting [12]) and in assay [1] (setting [13]) were 7910 and 8370, respectively. Further, the z-score in assay [2] (setting [14]) is 0.0382 (inactive); in assay [2] (setting [15]), 0.415.
With `CC1CCCC=C[C@@H]2CC(O)C[C@H]2C(O)C=CC(=O)O1` (stereo partly drawn), the fold change in assay [1] (setting [10]) is 1.09 (inactive); in [1] (setting [11]), 1.21. For the same compound, the values for the cell count in assay [1] (setting [12]) and in assay [1] (setting [13]) were 2230 and 2050, respectively. In addition, the results for the z-score in [2] (setting [14]) and in assay [2] (setting [15]) were 4.01 (active) and -2.64, respectively.
With `C=C[C@H]1CN2CCC1C[C@H]2C(O)c1ccnc2ccccc12` (stereo partly drawn), the results for the fold change in assay [1] (setting [10]) and in assay [1] (setting [11]) were 0.935 (inactive) and 0.691, respectively. Further, the cell count in assay [1] (setting [12]) stood at 8540; in assay [1] (setting [13]) it was 9140. Also, the z-score was -0.21 (inactive) in assay [2] (setting [14]) and 0.792 in assay [2] (setting [15]).
One may read the inhibition as the change of the read-out against control, counted positive when it falls. Consider `C[C@H](N)Cc1cccc(C(F)(F)F)c1`, for which the inhibition in assay [3] was -3% (inactive). In addition, the fluorescence ratio (interference) in assay [4] is 1 (inactive). Moreover, the fold change in assay [1] (stronger effect = lower value) was 0.951 (inactive); in [1] (setting [11]), 1.01. The results for the cell count in assay [1] (setting [12]) and in assay [1] (setting [13]) were 10400 and 11000, respectively. In addition, in assay [5], the outcome was inactive. Also, in [6], the z-score is 0.04 (inactive).
Consider `Cc1cc(C(=O)CN2CCCC2)c(C)n1-c1ccc(F)cc1`, for which the fold change was 0.909 (inactive) in assay [1] (stronger effect = lower value) and 0.246 in assay [1] (setting [11]). Further, the cell count in [1] (setting [12]) was 8040; in assay [1] (setting [13]), 8840. Besides, the z-score was -0.384 (inactive) in [2] (setting [14]) and 0.483 in assay [2] (setting [15]).
In the case of `C[C@]12NC(Cc3ccccc31)c1ccccc12`, the fold change in assay [1] (stronger effect = lower value) is 0.981 (inactive); in assay [1] (setting [11]), 0.318. The cell count in [1] (setting [12]) was 8080; in assay [1] (setting [13]), 8230. Besides, the z-score was -0.147 (inactive) in assay [2] (setting [14]) and -0.0728 in assay [2] (setting [15]).
`Cc1ccc(-n2nccn2)c(C(=O)N2CCN(c3nc4cc(Cl)ccc4o3)CCC2C)c1` (stereo not drawn): the results for the fold change in assay [1] (stronger effect = lower value) and in [1] (setting [11]) were 0.837 (inactive) and 0.399, respectively. Moreover, the cell count in assay [1] (setting [12]) worked out at 6970; in [1] (setting [13]) it was 8330. Besides, the z-score was -0.269 (inactive) in assay [2] (setting [14]) and -2.87 in assay [2] (setting [15]).
On to `O=C1CC[C@@]2(O)C3Cc4ccc(O)c5c4[C@@]2(CCN3CC2CC2)C1O5` (stereo partly drawn), for which the fold change in assay [1] (stronger effect = lower value) was 0.922 (inactive); in [1] (setting [11]) it was 4.62. In addition, the cell count in assay [1] (setting [12]) came to 8340; in assay [1] (setting [13]), 9040. Besides, the z-score in assay [2] (setting [14]) is 1.92 (inactive); in [2] (setting [15]) it was -1.89.
For the compound `Clc1ccc(C(Cn2ccnc2)OCc2ccc(Sc3ccccc3)cc2)c(Cl)c1` (stereo not drawn), the fold change in assay [1] (setting [10]) was 0.851 (inactive); in assay [1] (setting [11]), 0.891. The cell count came to 6850 in assay [1] (setting [12]) and 8050 in assay [1] (setting [13]). For the same compound, the z-score in [2] (setting [14]) was -0.265 (inactive); in assay [2] (setting [15]), 0.16.
Regarding `CC1CC[C@H]2C(C)C(=O)O[C@@H]3O[C@@]4(C)CC[C@@H]1[C@]32OO4` (stereo partly drawn), the fold change is 0.916 (inactive) in assay [1] (setting [10]) and 0.744 in assay [1] (setting [11]). Besides, the cell count came out at 6910 in [1] (setting [12]) and 7540 in [1] (setting [13]). Moreover, the z-score in [2] (setting [14]) is -0.427 (inactive); in assay [2] (setting [15]), 0.217.
For `C1CCN(C2CCNCC2)CC1`, the fold change in assay [1] (setting [10]) was 0.919 (inactive); in assay [1] (setting [11]), 0.5. The cell count in assay [1] (setting [12]) worked out at 8270; in assay [1] (setting [13]) it was 9000. Also, the z-score in [2] (setting [14]) is -1.03 (inactive); in assay [2] (setting [15]) it was 0.0453; in [6] it was 0.44 (inactive).
By viability is commonly meant a read-out of living cells in per cent, often relative to untreated cells. In the case of `O=C1C[C@@H]2OCC=C3CN4CC[C@]56c7ccccc7N1[C@H]5[C@H]2[C@H]3C[C@H]46`, the parasite load remaining in assay [7] was 96.5% (inactive). In [7], the viability is 226%. The fold change in assay [1] (stronger effect = lower value) is 0.929 (inactive); in assay [1] (setting [11]), 1.24. The cell count in assay [1] (setting [12]) stood at 10000; in assay [1] (setting [13]), 10800. For the same compound, the values for the z-score in assay [2] (setting [14]), in [2] (setting [15]) and in assay [6] were 0.997 (inactive), 0.445 and 0.365 (inactive), respectively. For the same compound, the remaining NAD in [8] is 10 nM (inactive). The luciferase signal in assay [9] is 48 AU (inactive).
On to `CCC1C(=O)OCC1Cc1cncn1C` (stereo not drawn), for which, in [7], the parasite load remaining is 38.7% (inactive). Further, in assay [7], the viability was determined as 114%. For the same compound, the fold change in assay [1] (setting [10]) was 0.926 (inactive) and 0.807 (inactive) and 0.899 (inactive); in assay [1] (setting [11]) it was 1.4 and 2.3 and 1.43. Moreover, the cell count is 9120 and 8440 and 10400 in assay [1] (setting [12]); 9850 and 10500 and 11500 in assay [1] (setting [13]). Further, the z-score in [2] (setting [14]) was -0.194 (inactive) and -0.728 (inactive); in [2] (setting [15]) it was -0.153 and 0.0525; in assay [6], 1.16 (inactive) and 0.695 (inactive).
Consider `CC(C)[C@@]12OC1C1O[C@]13[C@]1(OC1C[C@@H]1C4=C(CC[C@@]13C)C(=O)OC4)C2O` (stereo partly drawn), for which the fold change in assay [1] (setting [10]) was 0.989 (inactive); in assay [1] (setting [11]), 0.482. In addition, the cell count in [1] (setting [12]) was 1650; in assay [1] (setting [13]), 1670. The values for the z-score in [2] (setting [14]) and in assay [2] (setting [15]) were 1.17 (inactive) and -0.457, respectively.
For the compound `COC1=C[C@@H]2C3Cc4ccc(OC)c(O)c4[C@]2(CCN3C)CC1=O`, the results for the fold change in assay [1] (stronger effect = lower value) and in assay [1] (setting [11]) were 0.895 (inactive) and 0.909, respectively. The cell count in assay [1] (setting [12]) was 8920; in [1] (setting [13]), 9970. Also, the figures for the z-score in assay [2] (setting [14]) and in assay [2] (setting [15]) were -0.311 (inactive) and 0.879, respectively.
As for `CC(C)(C)[C@@]1(O)C[C@@H]2OC(=O)C[C@@]23C(=O)O[C@H]2OC(=O)C(O)C213` (stereo partly drawn), the values for the fold change in assay [1] (setting [10]) and in [1] (setting [11]) were 0.894 (inactive) and 1.49, respectively. In addition, the cell count in assay [1] (setting [12]) was 8490; in assay [1] (setting [13]), 9500. The z-score in assay [2] (setting [14]) was -0.286 (inactive); in [2] (setting [15]), 0.895.
Consider `O=c1ccc2cc(OC3OC(CO)C(O)C(O)C3O)c(O)cc2o1` (stereo not drawn), for which the fold change in assay [1] (setting [10]) was 0.961 (inactive); in assay [1] (setting [11]) it was 0.851. Further, the values for the cell count in assay [1] (setting [12]) and in assay [1] (setting [13]) were 9070 and 9440, respectively. For the same compound, the z-score in [2] (setting [14]) is -0.23 (inactive); in assay [2] (setting [15]), 0.0251.

(Values after PubChem BioAssay.)
